Screening data deposited in PubChem BioAssay by Johns Hopkins Ion Channel Center.
KCNQ2 block: inhibitors of rat KCNQ2 potassium channel. O88943. actives 1.1% (n = 310,000). AID 2156. CHO-K1 KCNQ2, FluxOR thallium flux, 20 min; active compounds read low. B-score at 10 µM;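 active means fluorescence ratio B-score at most minus 3 library SDs, with starting brightness B-score within 2 library SDs, cut at about -5.5 in these data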
KCNQ2 pot: KCNQ2 (rat) channel potentiation. O88943. CHO-K1 KCNQ2, FluxOR thallium flux fluorescence; active compounds read high. B-score at 10 µM. actives 0.54% (n = 310,000). AID 2239;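 active means fluorescence ratio B-score at least 3 SD of library B-scores, with initial fluorescence B-score within 3 of them, cut at about 5.3 in these data; same plate scores as AID 2156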;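 further: B-score of peak minus minimum over baseline fluorescence ratio after K+ and Tl+ stimulus; positive B-score means potentiation of KCNQ2 with more thallium influx and brighter signal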
Kir21 confirm: confirmation of mouse Kir2.1 potassium channel inhibitors; shares compounds with KCNQ2 pot; Kir2.1-expressing cells, FluxOR thallium flux fluorescence; active compounds read low; Tl flux remaining, % of negative control (active compounds read low), % at 10 µM; actives 41% (n = 2,300); AID 2032;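 active means Primary-screen hit whose thallium flux fell at least 3 control SD below untreated wells in both duplicates, with normal baseline fluorescence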;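 further: 0% = blank wells without stimulus and 100% = stimulated no-compound controls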
Target sequence (P35561 whole entry, looked up): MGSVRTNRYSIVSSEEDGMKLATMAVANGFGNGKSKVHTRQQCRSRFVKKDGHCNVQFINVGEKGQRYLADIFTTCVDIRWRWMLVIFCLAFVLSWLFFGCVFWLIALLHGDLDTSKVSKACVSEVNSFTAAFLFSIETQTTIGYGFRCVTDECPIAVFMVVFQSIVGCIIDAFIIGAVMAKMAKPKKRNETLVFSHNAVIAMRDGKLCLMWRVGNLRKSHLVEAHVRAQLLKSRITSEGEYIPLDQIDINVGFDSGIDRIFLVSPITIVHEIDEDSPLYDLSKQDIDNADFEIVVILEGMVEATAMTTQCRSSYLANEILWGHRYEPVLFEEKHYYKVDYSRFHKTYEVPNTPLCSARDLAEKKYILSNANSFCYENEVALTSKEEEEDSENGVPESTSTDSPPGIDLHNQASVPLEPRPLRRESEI
HEK293 Tl flux: parental HEK293 activity in Kir2.1 inhibitor counter-screen; FluxOR signal as % of negative control (100 = no effect), % at 10 µM; actives 19% (n = 2,300); parental HEK293 cells, FluxOR thallium flux fluorescence; 0% = unstimulated blank wells; shares compounds with KCNQ2 pot;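 active means dye signal at least 3 control SD above or below untreated wells in both duplicates, raw fluorescence within 3, either direction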;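 further: percent is based on the flux ratio of peak minus minimum fluorescence over baseline F0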
CHO-K1 ctr: counter-screen for KCNQ2 potentiators: effect in parental CHO-K1 cells. shares compounds with KCNQ2 pot. actives 43% (n = 1,200). activity increase over 3SD of controls, % at 10 µM. FluxOR thallium flux fluorescence; zero = vehicle mean+3SD, 100% = vehicle-minus-blank window. AID 2282;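 active means signal rise of at least 3 SD above the untreated control mean, in both duplicate wells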;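 further: counter screen of KCNQ2 potentiator hits so any rise reflects channel-independent effects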
KCNQ1 pot spec: selectivity of KCNQ2 potentiators: effect on human KCNQ1; actives 28% (n = 1,200); activation over 3SD threshold, % at 10 µM; CHO KCNQ1 stable, FluxOR thallium flux fluorescence; beyond 3SD, as % of vehicle-control signal; shares compounds with KCNQ2 pot;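 active means fluorescence ratio rise of at least 3 SD of vehicle wells above their mean, in both replicate wells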;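 further: 0% = vehicle mean plus 3 SD and 100% = vehicle minus unstimulated blank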
KCNQ2 pot confirm: rat KCNQ2 channel potentiator confirmation; shares compounds with KCNQ2 pot; CHO-KCNQ2 cells, FluxOR thallium flux fluorescence; potentiation, less the hit threshold, % at 10 µM; actives 68% (n = 1,200);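 active means fluorescence ratio rising 3 SD or more over the vehicle control mean in both replicates, plus primary screen hit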;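 further: peak minus minimum thallium fluorescence divided by baseline after K/Tl stimulus; 0% = vehicle mean plus 3 SD and 100% = vehicle minus unstimulated blank difference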
Kir21 spec: selectivity of KCNQ2 potentiators: effect on mouse Kir2.1; shares compounds with KCNQ2 pot; HEK293 Kir2.1, FluxOR thallium flux fluorescence; activity over 3SD threshold, % at 10 µM; actives 2% (n = 1,200); AID 2345;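 active means fluorescence ratio rise of at least 3 SD above the vehicle-control mean, seen in both replicates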;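 further: 0% = vehicle mean plus 3 SD and 100% = vehicle minus no-stimulus blank window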
KCNQ2 W236L pot: rat KCNQ2 W236L mutant potentiation by KCNQ2 potentiators; shares compounds with KCNQ2 pot; CHO KCNQ2-W236L, automated patch clamp current; current increase over 3SD of negative controls (%), active compounds read high, % at 25 µM; actives 10% (n = 940); AID 2558;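 active means current increase at least 3 SD of the untreated controls above them in both duplicate recordings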
* hit, by the source's call; i = inactive; . = no result given; ! = not confirmed by another sample. In the library only some 1.6% were active in any assay of this set; here they are far more common.

SMILES	KCNQ2 block	KCNQ2 pot	Kir21 confirm	HEK293 Tl flux	others
CCOC(=O)c1c(C)oc2ccc(O)c(CN(C)C)c12	i	0.06	.	.
CCC1Sc2ccc(S(=O)(=O)CCC(=O)NCc3ccco3)cc2NC1=O (centres undefined)	i	.	.	.
CCOc1cc(N2CCOCC2)c(OCC)cc1NS(=O)(=O)c1cc(NC(C)=O)ccc1OC	i	.	.	.
Cc1ccc(NCCC(=O)c2cccs2)cc1Cl	i	.	.	.
O=C(CSc1nnnn1-c1cccnc1)Nc1ccccc1F	i	0.01	.	.
Cc1ccc(CNC(=O)C2CCN(S(=O)(=O)c3ccc4c(c3)CC(C)N4C(=O)C3CCC3)CC2)o1 (centres undefined)	i	6.6*	i	i	CHO-K1 ctr=-11;KCNQ1 pot spec=-13;KCNQ2 pot confirm=-10;Kir21 spec=-37
O=C(COc1ccc(C(=O)O)cc1)Nc1cccc(C(F)(F)F)c1	i	0.74	.	.
O=C(CCCCCCCCC(=O)N/N=C/c1ccco1)N/N=C/c1ccco1	i	0.39	.	.
N#CC1=C(N)N(c2ccccc2)C(c2ccco2)C1(C#N)C#N (centres undefined)	i	.	.	.
CC1CCCN(c2ccc(C(=O)Nc3cccnc3)cc2[N+](=O)[O-])C1 (centres undefined)	i	3.4	.	.
CC(=O)Nc1ccc(NC(=O)CSc2ncc(C(=O)Nc3ccc(F)cc3)c(=O)n2C)cc1	i	.	.	.
CN(CCCN1CCOCC1)C(=O)c1cc(COc2cccc(C(F)(F)F)c2)on1	i	.	.	.
O=[N+]([O-])c1cc2c(cc1C=Nc1ccccc1)OCO2	i	.	.	.
Cc1ccc(NC(=S)NC(=O)c2cncc(Br)c2)cc1Cl	i	7.2*	i	i	CHO-K1 ctr=0.8*;KCNQ1 pot spec=-8;KCNQ2 pot confirm=-16;Kir21 spec=-38
CCC[C@H]1COCCS(=O)(=O)N1Cc1ccc(Br)cc1	i	0.37	i	128%*
N/C(=N\OS(=O)(=O)c1ccc(Br)cc1)c1ccncc1	i	5.6*	i	i	CHO-K1 ctr=24*;KCNQ1 pot spec=-16;KCNQ2 pot confirm=-5;Kir21 spec=-47
CN(C)S(=O)(=O)c1cccc(C(=O)Nc2ccccc2Cl)c1	i	0.02	.	.
Cc1ccc(C)c(NC(=S)NNC(=O)c2csc3c2CCC(C)C3)c1 (centres undefined)	i	6.6*	i	171%*	CHO-K1 ctr=-19;KCNQ1 pot spec=-33;KCNQ2 pot confirm=-4;Kir21 spec=-40;KCNQ2 W236L pot=i
O=C(CN1CCC(C(=O)c2ccc(F)cc2)CC1)Nc1ccccc1Cl	i	0.68	.	.
Cn1c(SC/C=C/c2ccccc2)nnc1-c1cccs1	i	.	.	.
C=CCOc1ccc(CN(C)CC(O)COc2cccc3ccccc23)cc1 (centres undefined)	i	.	.	.
O=C(NNS(=O)(=O)c1ccccc1)Nc1ccc(F)cc1	i	.	.	.
CCc1nc(C)cn1S(=O)(=O)c1cc(Br)c(C)cc1OC	i	.	35%*	i
CC(C)CNC(=S)NC(=O)c1ccc([N+](=O)[O-])cc1	i	1.8	.	.
COc1ccc(CCNCC(O)COc2cccc(Br)c2)cc1 (centres undefined)	i	0.09	25%*	i
SMILES	KCNQ2 block	KCNQ2 pot	Kir21 confirm	HEK293 Tl flux	others
O=C(O)C(Cc1ccccc1)N1C(=O)c2ccccc2C1=O (centres undefined)	i	1.3	.	.
COc1ccccc1NC(=O)C(C)NC(c1ccccc1)c1ccccc1 (centres undefined)	i	1.4	.	.
NC(=NCCCCCCN=C(N)/N=C(\N)Nc1ccc(Cl)cc1)/N=C(\N)Nc1ccc(Cl)cc1	i	7*!	i	i	CHO-K1 ctr=3.9*;KCNQ1 pot spec=-14;KCNQ2 pot confirm=44*;Kir21 spec=-70
CCN(CC)c1nc2c(c(=O)[nH]c(=O)n2C)n1CCOc1ccccc1	i	1.3	.	.
CCN(CC(=O)Nc1cccc(OC)c1)C(=O)c1ccco1	i	.	.	.
Cc1ccc(S(=O)(=O)N2CCCCC2)c(C)c1NS(C)(=O)=O	i	1.7	.	.
Cc1noc(C)c1COC(=O)CCN1c2ccccc2Sc2ccccc21	i	.	70%*	i
O=C(Oc1c(Cl)cc(Cl)c2cccnc12)c1cccs1	i	11*	i	i	CHO-K1 ctr=-5;KCNQ1 pot spec=-38;KCNQ2 pot confirm=-34;Kir21 spec=-41
Oc1ccc(N=Nc2ccc(Br)cc2)c(O)c1	i	0.38	.	.
COc1cc(CNCCc2ccccc2)cc(Br)c1OCC(=O)Nc1ccccc1C	-7.1*	-7.1	55%*	i
CCN(CC(=O)NC(=O)NC1CCCCC1)Cc1nc2ccccc2c(=O)[nH]1	i	10*	i	i	CHO-K1 ctr=63*;KCNQ1 pot spec=17*;KCNQ2 pot confirm=34*;Kir21 spec=-33;KCNQ2 W236L pot=i
O=C(NC(=S)NC1CCCC1)c1ccccc1Br	i	1.9	.	.
Cc1ccc(S(=O)(=O)NCc2ccc(C(=O)NCCN(Cc3ccccc3)C(C)C)cc2)cc1	i	.	.	.
NC(=O)/C(=C\c1ccccc1)NC(=O)c1ccc(NC(=O)c2ccccc2)cc1	i	.	.	.
CCN(CC(=O)NC(=O)NC1CCCCC1)Cc1ccccc1	i	.	.	.
CN(CCOc1ccc(Cl)cc1)C(=O)CN1C(=O)NC2(CCCCC2)C1=O	i	0.86	.	.
CCN(CC)c1ccc(NC(=O)C2CC3CCC2C3)cc1 (centres undefined)	i	23*	i	i	CHO-K1 ctr=2.7*;KCNQ1 pot spec=-15;KCNQ2 pot confirm=65*;Kir21 spec=-32;KCNQ2 W236L pot=i
Nc1ccc(C(=O)N2CCN(S(=O)(=O)c3ccc(Br)cc3)CC2)cc1[N+](=O)[O-]	i	.	.	.
CCCOc1ccc(C(=O)NNC(=S)NC(C)=O)cc1	i	0.83	.	.
CCOC(=O)C(NS(=O)(=O)c1ccc(Br)cc1)C(C)C (centres undefined)	i	0.59	42%*	i
O=c1oc2cc(Br)ccc2n1Cc1ccccc1	i	.	.	.
COc1ccc(OC)c(NC(=O)c2nnn(CC(=O)Nc3ccc4c(c3)OCO4)c2N)c1	i	0.13	.	.
N/C(=N\OC(=O)Nc1ccccc1)c1ncc(C(F)(F)F)cc1Cl	i	.	.	.
C/C(=N\NC(=S)Nc1ccccc1C)c1ccc(O)cc1	i	.	.	.
